Structures are written as SMILES. This is part of a sample that, as a whole, favours compounds with a hit. Of some 83,000 tested, about 20% had one in any assay.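 The endpoint reported here, percent growth, reads 100 for growth as untreated, 0 for no net growth and -100 for all cells dead.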 A number with no mark means an inactive call. The source made the active and inactive calls. The calls were made as follows: active = growth percent below 10; inactive = the rest.

The first assay deals with CAKI-1 renal. Nature of the assay: NCI-60 one-dose screen, 48 h (100 = growth as untreated, 0 = no growth, -100 = all killed). To be noted: 10 µM unless noted.
With `COc1cccc2cc(-c3cc4ccccc4[nH]3)/c(=N/C(=S)Nc3ccc(C)cc3)oc12`, the growth was 19.2%.
For `CN1C(=O)N(C)C2NC(N/N=C/c3ccccc3)=NC21` (stereo not drawn), the growth was 88.8%.
Same read-out and setting: under `COc1cc(-c2cc(=O)oc3cc(O)ccc23)cc(OC)c1OC` stands 74%; under `COc1ccccc1/C=N/NC1=NC2C(N1)N(C)C(=O)N2C` (stereo not drawn), 91.7%.
For the compound `CCN(CC)CCSCCCNc1c(C)cnc2cc(Cl)ccc12`, the growth is 90.5%.
In the case of `COc1cc(Nc2cc(O)c3c(=O)cc(-c4ccccc4)oc3c2)cc(OC)c1`, the growth is 47.2%.
Still for that read-out and setting: under `NC(=O)c1ncn(C2OC(CO)C(O)C2O)n1` (stereo not drawn) stands 99.2%; under `C(=N\Nc1ncc(-c2cc3cc4c(cc3o2)OCO4)s1)/c1c[nH]c2ccccc12`, -43.3% (active).
Take `c1ccc(C2CC(c3cccc(Nc4ccncc4)c3)=NN2c2ccccc2)cc1` (stereo not drawn): the growth is 61.8%.
Still for that read-out and setting: under `CC1=NNC(=O)C1CCC(=O)N/N=C(\C)c1ccc2ccccc2c1` (stereo not drawn) stands 107%.
Take `O=C(N/N=C/c1ccncc1)c1ccccc1Nc1cccc(C(F)(F)F)c1`: the growth was 117%.
As for `COc1ccc(Nn2c(SCC(=O)Nc3nc(-c4ccc(Cl)cc4)cs3)nc(C)c2C)cc1`, the growth is 34.4%.
Consider `COc1c(Cl)cc(Cl)c2ccc(C=C3C(=O)N(C)C(=O)N(C)C3=O)nc12`, for which the growth is 95.3%.
On to `Cc1cccc(C)c1-c1cc(Cc2ccc(Cl)cc2)c(=O)[nH]n1`, for which the growth is 146%.
As to `CCN1C(=O)N(CC)C2C1NN=c1s/c(=C3\C(=O)Nc4ccccc43)c(=O)n12` (stereo not drawn), the growth is 35.5%.
Still for that read-out and setting: under `CC(=O)Nc1ccc(C(=O)Nc2cc(-c3ccccc3)ccc2N)cc1` stands 47.5%; under `CN1CCN(c2cc(F)c(NC3=C(Cl)C(=O)c4ncccc4C3=O)c(F)c2)CC1`, -85.6% (active); under `Clc1nc(Cl)c2ncn(CC3(Cn4cnc5c(Cl)nc(Cl)nc54)COC3)c2n1`, -87.8% (active).
On the same count and under the same terms, then `CC(C)(C)CC(C)(C)Nc1c(-c2ccc(C(F)(F)F)cc2)nc2cnccn12`, with 75.4%.
The same measure, in the same setting: under `CCC(C)N(CCNc1cc(OC)cc2cccnc12)CCC(C)C` (stereo not drawn) stands 90.8%.
Consider `Cn1c(COC(=O)NCCc2ccccn2)nc2c(N3CCOCC3)nc(Cl)nc21`, for which the growth was -78.9% (active).
In the case of `BrC(Br)(Br)c1cnc2ccccc2n1`, the growth was -29.7% (active).
As for `Clc1ccc(N2N=C(c3cccc(Nc4ccncc4)c3)CC2c2ccc3c(c2)OCO3)cc1` (stereo not drawn), the growth is 10%.
For the compound `COc1cc(CNC(=O)CCCCC[P+](c2ccccc2)(c2ccccc2)c2ccccc2)c(OC)c2c1OCO2`, the growth was 89.4%.
`CC[C@@]12C=CCN3CC[C@]4(c5cc(NC(=O)COc6cc(OCC(=O)Nc7cc8c(cc7OC)N(C)[C@H]7[C@@](O)(C(=O)OC)[C@H](OC(C)=O)[C@]9(CC)C=CCN%10CC[C@]87[C@@H]%109)cc7oc(-c8ccccc8)cc(=O)c67)c(OC)cc5N(C)[C@@H]4[C@](O)(C(=O)OC)[C@H]1OC(C)=O)[C@H]32`: the growth is 46.8%.
For the compound `O=C1Nc2c(ccc(Cl)c2Cl)/C1=C/c1ccc(O)cc1`, the growth is 59.7%.
On to `COc1ccc(/C=C(/c2ccccc2)[N+](=O)[O-])cc1`, for which the growth is -88.3% (active).
As to `COc1ccccc1/C=C1\Oc2cc(OCCCN3CCCC3)ccc2C1=O`, the growth was 77.8%.
For `COc1ccc(/C=C\c2nc3ccccc3s2)cc1OP(=O)(O)O`, the growth was 38.5%.
In the case of `COc1ccc(-c2c[nH]c(C(=O)O)c2-c2cc(OC)c3c(c2OC)OCO3)cc1`, the growth was 86.4%.
For `COc1ccc(C(=O)c2cc3c(N)c(C(=O)Nc4cccc(Cl)c4C)sc3nc2C)cc1`, the growth was 15.6%.
As to `O=C(/C=C\c1ccc(OCCCCCC[P+](c2ccccc2)(c2ccccc2)c2ccccc2)cc1)c1ccc2c(c1)OCCO2`, the growth was 2.91% (active).
Still for that read-out and setting: then `Cc1cccc(Oc2ccc(Nc3ncnc4ccc(NC(=O)CNCCO)cc34)cc2Cl)c1`, with 52.9%; and `O=C(CSc1nc2sc3c(c2c(=O)n1Cc1ccccc1)CCCC3)N1CCN(c2ccccc2)CC1`, with 92.9%; and `Cc1cccc(Oc2ccc(Nc3ncnc4ccc(NC(=O)CN(C)C)cc34)cc2Cl)c1`, with 40.8%.
As to `O=C1/C(=C/c2ccc(O)cc2)COc2ccc(-c3ccccc3)cc21`, the growth is 132%.
`COc1ccc(C(=O)c2cc3c(N)c(C(=O)Nc4cccc(OC)c4)sc3nc2C)cc1`: the growth was 45.8%.
As to `NS(=O)(=O)c1cccc(NC(=O)C(=O)C2C(=O)Nc3ccccc32)c1` (stereo not drawn), the growth is -3.03% (active).

The subject of a further assay is A498 renal. The description is as above. Particulars: 10 µM unless noted.
`COc1cccc2cc(-c3cc4ccccc4[nH]3)/c(=N/C(=S)Nc3ccc(C)cc3)oc12`: the growth was 63%.
Regarding `CN1C(=O)N(C)C2NC(N/N=C/c3ccccc3)=NC21` (stereo not drawn), the growth was 95.4%.
For `COc1cc(-c2cc(=O)oc3cc(O)ccc23)cc(OC)c1OC`, the growth is 101%.
Take `COc1ccccc1/C=N/NC1=NC2C(N1)N(C)C(=O)N2C` (stereo not drawn): the growth was 97.4%.
As to `CCN(CC)CCSCCCNc1c(C)cnc2cc(Cl)ccc12`, the growth is 71.4%.
`COc1cc(Nc2cc(O)c3c(=O)cc(-c4ccccc4)oc3c2)cc(OC)c1`: the growth is -4.73% (active).
Same read-out and setting: under `NC(=O)c1ncn(C2OC(CO)C(O)C2O)n1` (stereo not drawn) stands 89.1%.
As to `C(=N\Nc1ncc(-c2cc3cc4c(cc3o2)OCO4)s1)/c1c[nH]c2ccccc12`, the growth is -3.19% (active).
As for `c1ccc(C2CC(c3cccc(Nc4ccncc4)c3)=NN2c2ccccc2)cc1` (stereo not drawn), the growth is 83.2%.
As to `CC1=NNC(=O)C1CCC(=O)N/N=C(\C)c1ccc2ccccc2c1` (stereo not drawn), the growth was 110%.
`O=C(N/N=C/c1ccncc1)c1ccccc1Nc1cccc(C(F)(F)F)c1`: the growth was 71.9%.
Regarding `COc1ccc(Nn2c(SCC(=O)Nc3nc(-c4ccc(Cl)cc4)cs3)nc(C)c2C)cc1`, the growth is 69.5%.
On to `COc1c(Cl)cc(Cl)c2ccc(C=C3C(=O)N(C)C(=O)N(C)C3=O)nc12`, for which the growth was 96.8%.
`Cc1cccc(C)c1-c1cc(Cc2ccc(Cl)cc2)c(=O)[nH]n1`: the growth was 104%.
For the compound `CCN1C(=O)N(CC)C2C1NN=c1s/c(=C3\C(=O)Nc4ccccc43)c(=O)n12` (stereo not drawn), the growth is -26.6% (active).
Consider `CC(=O)Nc1ccc(C(=O)Nc2cc(-c3ccccc3)ccc2N)cc1`, for which the growth was 83.9%.
`CN1CCN(c2cc(F)c(NC3=C(Cl)C(=O)c4ncccc4C3=O)c(F)c2)CC1`: the growth is 80.1%.
As to `Clc1nc(Cl)c2ncn(CC3(Cn4cnc5c(Cl)nc(Cl)nc54)COC3)c2n1`, the growth is -88.6% (active).
In the case of `CC(C)(C)CC(C)(C)Nc1c(-c2ccc(C(F)(F)F)cc2)nc2cnccn12`, the growth is 83.8%.
For the compound `CCC(C)N(CCNc1cc(OC)cc2cccnc12)CCC(C)C` (stereo not drawn), the growth is 72.9%.
As for `Cn1c(COC(=O)NCCc2ccccn2)nc2c(N3CCOCC3)nc(Cl)nc21`, the growth was 51.9%.
Regarding `Clc1ccc(N2N=C(c3cccc(Nc4ccncc4)c3)CC2c2ccc3c(c2)OCO3)cc1` (stereo not drawn), the growth is 69.7%.
On the same count and under the same terms, under `COc1cc(CNC(=O)CCCCC[P+](c2ccccc2)(c2ccccc2)c2ccccc2)c(OC)c2c1OCO2` stands 78.8%; under `CC[C@@]12C=CCN3CC[C@]4(c5cc(NC(=O)COc6cc(OCC(=O)Nc7cc8c(cc7OC)N(C)[C@H]7[C@@](O)(C(=O)OC)[C@H](OC(C)=O)[C@]9(CC)C=CCN%10CC[C@]87[C@@H]%109)cc7oc(-c8ccccc8)cc(=O)c67)c(OC)cc5N(C)[C@@H]4[C@](O)(C(=O)OC)[C@H]1OC(C)=O)[C@H]32`, 58.6%.
In the case of `O=C1Nc2c(ccc(Cl)c2Cl)/C1=C/c1ccc(O)cc1`, the growth is 115%.
On to `COc1ccc(/C=C(/c2ccccc2)[N+](=O)[O-])cc1`, for which the growth was 10%.
Turning to `COc1ccccc1/C=C1\Oc2cc(OCCCN3CCCC3)ccc2C1=O`, the growth was 77.3%.
On to `COc1ccc(-c2c[nH]c(C(=O)O)c2-c2cc(OC)c3c(c2OC)OCO3)cc1`, for which the growth is 95%.
For `COc1ccc(C(=O)c2cc3c(N)c(C(=O)Nc4cccc(Cl)c4C)sc3nc2C)cc1`, the growth was -12.4% (active).
For `O=C(/C=C\c1ccc(OCCCCCC[P+](c2ccccc2)(c2ccccc2)c2ccccc2)cc1)c1ccc2c(c1)OCCO2`, the growth is -30% (active).
Same read-out and setting: then `Cc1cccc(Oc2ccc(Nc3ncnc4ccc(NC(=O)CNCCO)cc34)cc2Cl)c1`, with 49.7%; and `Cc1cccc(Oc2ccc(Nc3ncnc4ccc(NC(=O)CN(C)C)cc34)cc2Cl)c1`, with 58.7%.
On to `O=C1/C(=C/c2ccc(O)cc2)COc2ccc(-c3ccccc3)cc21`, for which the growth is 100%.
In the case of `COc1ccc(C(=O)c2cc3c(N)c(C(=O)Nc4cccc(OC)c4)sc3nc2C)cc1`, the growth is -1.41% (active).
Turning to `NS(=O)(=O)c1cccc(NC(=O)C(=O)C2C(=O)Nc3ccccc32)c1` (stereo not drawn), the growth was 120%.

The record behind these values is PubChem BioAssay (NCI).
